Experimental data from PubChem BioAssay (Tox21).
Inconclusive results are not listed. A call without a number means that no potency is given here. Values without a mark were called inactive. Activity calls are given as the source filed them. Unless noted, calls follow the shape of the dose curve; as a rule, active = well fitted cell-killing curve with a large enough effect in the repeat runs; inconclusive = weak or mixed curves, or effect the other way; inactive = no such curve, though single readings can be large or run the other way.

System: not listed separately
Test: qHTS assay to identify small molecule agonists of the farnesoid-X-receptor (FXR) signaling pathway - cell viability counter screen (AID 743218); also: nearly all actives have a fitted effect of over 45% in size
Conditions: FXR-bla HEK293T viability, CellTiter-Glo luminescence, 16 h; series mostly up to 62.6 µM; viability change, negative = cytotoxic: at the top concentration
Outline: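 Readout: CellTiter-Glo luminescence, 30 min RT, multiplexed after the FXR-bla FRET reading. HEK 293T FXR-UAS-bla cells received compound 5 h post-plating and were incubated 16 h at 37 C.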

Compound | Potency | viability change, negative = cytotoxic [%]
CCCCN(CCCC)CCCC | inactive | –
O=C(O)c1ccccc1C(c1ccc(O)cc1)c1ccc(O)cc1 | – | -1.36
CCCCCC1=CCCC1=O | inactive | –
O=C(O)c1ccc2c(c1)C(=O)OC2=O | – | -9.04
N[C@@H](Cc1cc(I)c(Oc2cc(I)c(O)c(I)c2)c(I)c1)C(=O)O | – | 5.4
O=C(O)c1cc(O)c(O)c(O)c1 | inactive | –
c1c[nH]cn1 | inactive | –
c1ccc2scnc2c1 | inactive | –
CC(=O)Nc1ccccc1 | inactive | –
C#CCN(C)Cc1ccccc1 | – | -10.4
CCCCCCCCCC | – | 1.36
O=C(O)[C@H](O)[C@@H](O)[C@H](O)[C@H](O)CO | inactive | –
O=C(Oc1ccccc1)c1ccccc1 | inactive | –
CC(c1cc2ccccc2s1)N(O)C(N)=O (stereo not given) | inactive | –

Target: Bile acid receptor (Homo sapiens) (UniProt Q96RI1)
Sequence (Q96RI1 whole entry, looked up): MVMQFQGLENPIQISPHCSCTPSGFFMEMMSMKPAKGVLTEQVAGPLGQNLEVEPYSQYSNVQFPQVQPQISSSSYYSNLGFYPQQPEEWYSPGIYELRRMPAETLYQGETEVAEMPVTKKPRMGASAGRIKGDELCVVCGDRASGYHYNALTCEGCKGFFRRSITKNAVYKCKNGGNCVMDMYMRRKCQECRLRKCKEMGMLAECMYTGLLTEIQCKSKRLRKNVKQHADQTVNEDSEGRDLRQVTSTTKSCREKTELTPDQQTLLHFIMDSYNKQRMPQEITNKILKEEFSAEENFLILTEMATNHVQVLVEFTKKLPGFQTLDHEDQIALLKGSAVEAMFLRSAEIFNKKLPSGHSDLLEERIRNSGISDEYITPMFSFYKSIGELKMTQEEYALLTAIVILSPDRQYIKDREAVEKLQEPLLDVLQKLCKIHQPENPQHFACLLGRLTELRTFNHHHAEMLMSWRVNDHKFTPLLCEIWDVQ
Test: qHTS assay to identify small molecule agonists of the farnesoid-X-receptor (FXR) signaling pathway (AID 743220; active = well fitted activation curve with a large enough effect in the signal ratio in the repeat runs, not every such curve was filed as active; the % refers to the signal ratio)
Conditions: HEK293T FXR-UAS-bla, beta-lactamase FRET ratio, 16 h; series mostly up to 62.6 µM; activation: at the top concentration
Outline: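 FXR-UAS-bla HEK 293T cells carrying a UAS-driven beta-lactamase reporter were plated for 5 h at 37C/5% CO2, then exposed to DMSO-dissolved Tox21 10K compounds for 16 h at 37C. A LiveBLAzer B/G FRET substrate was loaded for 2 h at room temperature before fluorescence reading.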

Compound | activation [%] | outcome
Oc1cccc2ccccc12 | -0.685 | –
O=C(O)CCCCCCCCCCC(=O)O | – | inactive
O=C=NCCCCCCN=C=O | – | inactive
OCc1cccnc1 | – | inactive
C[Si](O[Si](C)(C)C)O[Si](C)(C)C | – | inactive
CC1CCC2CC1C2(C)C (stereo not given) | – | inactive
O=C(CC(C(=O)OC1CCCCC1)S(=O)(=O)O)OC1CCCCC1 (stereo not given) | – | inactive
c1ccc2c(c1)ccc1ccccc12 | – | inactive
CCCCCC/C(C=O)=C\c1ccccc1 | – | inactive
CN(C)CCCN | – | inactive
CCCCN(CCCC)CCCC | – | inactive
CCCCCC1=CCCC1=O | – | inactive
O=C(O)c1ccc2c(c1)C(=O)OC2=O | – | inactive
CC(=O)Nc1ccccc1 | – | inactive
CCCCCCCCCC | – | inactive
O=C(Oc1ccccc1)c1ccccc1 | – | inactive
